Molecules are shown by their SMILES. This is part of a sample that, as a whole, favours compounds with a hit. Of some 83,000 tested, about 20% had one in any assay.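 Note: values are percent growth. 100 is the growth of untreated cells, values between 100 and 0 indicate rising inhibition; between -100 and 0 indicates cell death.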 A number with no mark means an inactive call. The source made the active and inactive calls. The calls were made as follows: active = growth percent below 10; inactive = the rest.

Test systems include EKVX NSCLC; SN12C renal; UO-31 renal; ACHN renal; CAKI-1 renal; A498 renal; CCRF-CEM leukemia; MOLT-4 leukemia; SR leukemia; RPMI-8226 leukemia; OVCAR-8 ovarian; OVCAR-5 ovarian; OVCAR-4 ovarian; SK-OV-3 ovarian; IGROV1 ovarian; OVCAR-3 ovarian; HS 578T breast; NCI/ADR-RES ovarian; T-47D breast.
Common to all, as to experiment: NCI-60 one-dose screen, 48 h (100 = growth as untreated, 0 = no growth, -100 = all killed)
What all share (settings): 10 µM unless noted

Regarding `CS(=O)(=O)c1ccc(-c2nc3ccccn3c2/C=N/Nc2nc(-c3ccc(Br)cc3)cs2)cc1`, the growth with EKVX NSCLC was 97.8%; in the test with SN12C renal, 103%; with UO-31 renal, 84.8%; with ACHN renal, 103%; with CAKI-1 renal, 96.9%; in the test on A498 renal, 78%. The growth with CCRF-CEM leukemia is 90.8%; in the test with MOLT-4 leukemia it was 94%; in the test on SR leukemia, 95.1%; in the test with RPMI-8226 leukemia, 94.1%; in the test on OVCAR-8 ovarian, 99.1%; in the test with OVCAR-5 ovarian, 110%. For the same compound, the growth is 107% in the test on OVCAR-4 ovarian; 140% in the test with SK-OV-3 ovarian; 111% in the test on IGROV1 ovarian; 139% in the test with OVCAR-3 ovarian; 112% in the test on HS 578T breast; 107% in the test with NCI/ADR-RES ovarian. Besides, in the test on T-47D breast, the growth was 94%.

As to `CC(=O)Oc1ccccc1C(=O)Nc1ccc(C(=O)/C=C/c2cccs2)cc1`, the growth is 103% in the test with EKVX NSCLC; 104% with SN12C renal; 105% in the test on UO-31 renal; 112% in the test on ACHN renal; 96.2% in the test with CAKI-1 renal; 80.7% in the test on A498 renal. Besides, the growth in the test with CCRF-CEM leukemia is 99.7%; with MOLT-4 leukemia, 104%; with SR leukemia, 93.9%; with RPMI-8226 leukemia it was 96.2%; with OVCAR-8 ovarian it was 107%; in the test on OVCAR-5 ovarian, 109%. Moreover, the growth was 104% with OVCAR-4 ovarian; 132% in the test on SK-OV-3 ovarian; 116% in the test with IGROV1 ovarian; 122% with OVCAR-3 ovarian; 120% in the test on HS 578T breast; 106% in the test with NCI/ADR-RES ovarian. The growth in the test on T-47D breast is 100%.

In the case of `Clc1ccc2c(NCCCn3ccnc3)c3oc4ccc(Cl)cc4c3nc2c1`, the growth in the test on EKVX NSCLC is 46.7%; in the test on SN12C renal, 79.3%; in the test with UO-31 renal, 44%; in the test with ACHN renal, 44.4%; in the test with CAKI-1 renal, 60.5%; with A498 renal it was 45.9%. Further, the growth in the test with CCRF-CEM leukemia was 57.2%; in the test on MOLT-4 leukemia, 77%; with SR leukemia, -11.2% (active); with RPMI-8226 leukemia, 82.8%; in the test with OVCAR-8 ovarian, 71.9%; with OVCAR-5 ovarian, 86.7%. For the same compound, the growth is 95.7% in the test on OVCAR-4 ovarian; 83.4% with SK-OV-3 ovarian; 58.9% in the test on IGROV1 ovarian; 98.8% with OVCAR-3 ovarian; 91.1% with HS 578T breast; 74.1% in the test with NCI/ADR-RES ovarian. Moreover, the growth in the test with T-47D breast was 78.2%.

For the compound `NC(=O)c1cc(-c2ccc3ncnc(N4CCc5cc(F)c(Cl)cc54)c3c2)cnc1N`, the growth with EKVX NSCLC was 13.6%; with SN12C renal it was 23.4%; in the test on UO-31 renal, 22.3%; in the test on ACHN renal it was 23.1%; in the test with CAKI-1 renal, 19.9%; in the test on A498 renal, -68.3% (active). The growth in the test on CCRF-CEM leukemia was 21%; in the test on MOLT-4 leukemia, -11.8% (active); with SR leukemia, 18.5%; with RPMI-8226 leukemia, -8.02% (active); with OVCAR-8 ovarian, 32.8%; in the test with OVCAR-5 ovarian, 36.5%. Moreover, the growth in the test with OVCAR-4 ovarian is 10.4%; in the test with SK-OV-3 ovarian, 35.9%; with IGROV1 ovarian it was -41.2% (active); in the test on OVCAR-3 ovarian, 1.86% (active); in the test with HS 578T breast, -7.69% (active); in the test on NCI/ADR-RES ovarian it was 60.2%. Further, in the test with T-47D breast, the growth was 0.0054% (active).

For the compound `c1ccc2c(NCCCn3ccnc3)c3oc4ccccc4c3nc2c1`, the growth with EKVX NSCLC is 3.11% (active); in the test with SN12C renal it was -10.8% (active); in the test on UO-31 renal, 0.573% (active); in the test on ACHN renal, -7.51% (active); in the test with CAKI-1 renal it was -8.49% (active); in the test on A498 renal, -18.2% (active). Also, the growth in the test on CCRF-CEM leukemia was 15%; in the test with MOLT-4 leukemia, -3.87% (active); with SR leukemia, -2.89% (active); with RPMI-8226 leukemia it was -25.4% (active); in the test with OVCAR-8 ovarian it was -16.9% (active); in the test with OVCAR-5 ovarian it was 1.5% (active). Further, the growth in the test on OVCAR-4 ovarian was -10.6% (active); with SK-OV-3 ovarian it was 16.5%; in the test on IGROV1 ovarian it was -6.93% (active); in the test with OVCAR-3 ovarian it was 5.25% (active); in the test on HS 578T breast it was 19.7%; in the test with NCI/ADR-RES ovarian, 2.5% (active). For the same compound, in the test with T-47D breast, the growth was 17%.

For the compound `OC1CCN(CCCOc2c3ccccc3nc3c2oc2ccccc23)CC1`, the growth was -13.7% (active) in the test with EKVX NSCLC; -1.2% (active) with SN12C renal; -34.4% (active) in the test on UO-31 renal; -39% (active) in the test on ACHN renal; -36.7% (active) in the test on CAKI-1 renal; -78.8% (active) in the test with A498 renal. For the same compound, the growth with CCRF-CEM leukemia is 6.02% (active); in the test with MOLT-4 leukemia it was 3.82% (active); in the test with SR leukemia it was -3.77% (active); in the test on RPMI-8226 leukemia, -24% (active); in the test with OVCAR-8 ovarian, -44.9% (active); with OVCAR-5 ovarian, -8.63% (active). In addition, the growth with OVCAR-4 ovarian was 4.9% (active); with SK-OV-3 ovarian, -10.8% (active); with IGROV1 ovarian it was -37.2% (active); in the test with OVCAR-3 ovarian, -18.7% (active); in the test on HS 578T breast, 8.94% (active); with NCI/ADR-RES ovarian it was -17.9% (active). Further, the growth in the test with T-47D breast was 1.32% (active).

As to `OC1CCN(CCCOc2c3ccc(Cl)cc3nc3c2oc2ccccc23)CC1`, the growth is -43.4% (active) with EKVX NSCLC; 6.58% (active) with SN12C renal; -52.1% (active) with UO-31 renal; -50.1% (active) in the test with ACHN renal; -3.51% (active) with CAKI-1 renal; -91.3% (active) in the test on A498 renal. Further, the growth in the test with CCRF-CEM leukemia was 2.24% (active); in the test on MOLT-4 leukemia, -21.5% (active); in the test on SR leukemia, -38.5% (active); in the test on RPMI-8226 leukemia, -15.1% (active); in the test on OVCAR-8 ovarian, 3.92% (active); in the test with OVCAR-5 ovarian, -4.92% (active). In addition, the growth with OVCAR-4 ovarian was 1.3% (active); in the test with SK-OV-3 ovarian, 7.92% (active); with IGROV1 ovarian it was -18% (active); in the test with OVCAR-3 ovarian, 0.661% (active); in the test with HS 578T breast it was -6.78% (active); with NCI/ADR-RES ovarian, 6.48% (active). For the same compound, the growth with T-47D breast is 11%.

Take `CN(C)c1ccc(/C=c2\sc3nc4ccccc4n3c2=O)cc1`: the growth was 87% in the test on EKVX NSCLC; 99.2% with SN12C renal; 92.2% in the test with UO-31 renal; 98% in the test with ACHN renal; 93.3% in the test with CAKI-1 renal; 85.1% in the test on A498 renal. The growth in the test on CCRF-CEM leukemia is 13.8%; in the test with MOLT-4 leukemia, 103%; with SR leukemia it was 99.7%; in the test on RPMI-8226 leukemia it was 104%; in the test on OVCAR-8 ovarian it was 106%; in the test with OVCAR-5 ovarian it was 102%. In addition, the growth in the test on OVCAR-4 ovarian was 107%; with SK-OV-3 ovarian, 124%; in the test with IGROV1 ovarian it was 77.2%; with OVCAR-3 ovarian, 124%; in the test with HS 578T breast, 101%; in the test with NCI/ADR-RES ovarian it was 107%. Besides, the growth in the test on T-47D breast is 83.8%.
